Assay outcomes from PubChem.
HPGD inh: qHTS Assay for Inhibitors of HPGD (15-Hydroxyprostaglandin Dehydrogenase) | 15-hydroxyprostaglandin dehydrogenase [NAD(+)] (Homo sapiens), P15428 | purified HPGD, NADH fluorescence kinetic, PGE2 substrate | Potency, µM, for inactives: at the top dose activity change, negative = inhibition, usual class: inhibitors | hit rate 4.3% among 150,000; further: on the % scale 0 is the no-effect control and ±100 the full control effect
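NADH formation kinetics: reaction with 30 uM PGE2 and 1 mM NAD+ (final), 20 nM enzyme, Tris-HCl pH 8 with Tween 20, after 15 min compound preincubation at room temperature. Fluorescence change, last versus first of five reads.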
ALDH1A1 inh: qHTS Assay for Inhibitors of Aldehyde Dehydrogenase 1 (ALDH1A1); Purified ALDH1A1, NADH fluorescence, propionaldehyde substrate; hit rate 7.3% among 220,000; Potency, µM (series often up to 75.3 µM), without a hit: at the highest dose activity, negative = inhibition, hits mostly inhibitors; Aldehyde dehydrogenase 1A1 (Homo sapiens), P00352; AID 1030, 2008;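 further: plate controls were no enzyme wells and a reference inhibitor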
Target sequence (P00352 whole entry, looked up): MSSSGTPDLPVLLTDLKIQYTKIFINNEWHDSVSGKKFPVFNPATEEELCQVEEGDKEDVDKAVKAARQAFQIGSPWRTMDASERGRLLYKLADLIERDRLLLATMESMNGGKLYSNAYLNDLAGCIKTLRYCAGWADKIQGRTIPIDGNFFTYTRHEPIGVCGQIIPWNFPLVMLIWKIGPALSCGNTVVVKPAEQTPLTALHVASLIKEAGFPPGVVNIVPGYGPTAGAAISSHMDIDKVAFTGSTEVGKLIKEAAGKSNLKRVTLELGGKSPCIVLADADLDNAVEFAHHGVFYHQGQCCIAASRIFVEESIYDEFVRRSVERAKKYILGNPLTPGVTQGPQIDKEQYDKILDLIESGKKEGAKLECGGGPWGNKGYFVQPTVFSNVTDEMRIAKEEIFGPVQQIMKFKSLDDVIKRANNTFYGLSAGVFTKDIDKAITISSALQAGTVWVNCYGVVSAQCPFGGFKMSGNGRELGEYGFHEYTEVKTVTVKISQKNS
JMJD2E inh: qHTS Assay for Inhibitors of Human Jumonji Domain Containing 2E (JMJD2E) | JMJD2E catalytic domain, FDH-coupled NADH fluorescence (FDH is formaldehyde dehydrogenase) | Potency, µM (top dose mostly 57.1 µM), for the others: at the highest dose activity change, negative = inhibition, hits mostly inhibitors | hit rate 1.6% among 230,000;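 further: 0% = wells with enzyme and -100% = buffer wells without enzyme; nearly all actives have a fitted effect of over 50% in size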
HTT aggregate: qHTS Multiplex Assay to Identify Dual Action Probes in a Cell Model of Huntington: Aggregate Formation (GFP) | PC12 HttQ103-GFP aggregates, Acumen cytometry, 40 h | Potency, µM (top dose mostly 46.1 µM), without a hit: top-dose activity change, negative = inhibition, actives largely listed as inhibitors | hit rate 1.1% among 220,000; active means well fitted curve in the direction sought with a large enough effect; inconclusive means small, poorly fitted or top-dose-only effect, or another doubt; inactive means no such curve, though single readings can be large; an effect the other way counts as inactive or inconclusive; further: on the % scale 0 is the no-effect control and ±100 the full control effect; nearly all actives have a fitted effect of over 60% in size
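Read-out: GFP aggregate count by laser scanning cytometer (488 nm excitation, 500-530 nm emission, 1–25 µm objects >6 SD above background). Cells: PC12, inducible HTTex1-Q103-GFP, 100 nM tebufenozide; compounds titrated.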
LMNA splice mod: qHTS Assay for Modulators of Lamin A Splicing | HeLa LMNA splicing GFP/RFP minigene ratio, 48 h | Potency, µM (titrated, usually from 46.1 µM), for inactives: at the highest dose ratio change, negative = inhibition, hits mostly inhibitors | hit rate 0.01% among 200,000 | AID 1487, 2009; active means well fitted inhibition curve with a large enough effect in the signal ratio, with a control signal flat, not every such curve was filed as active; inconclusive means small, poorly fitted or top-dose-only effect, or effect the other way, or a change in a side signal; the % refers to the signal ratio; further: on the % scale 0 is the no-effect control and ±100 the full control effect
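S3 HeLa cells stably expressing lamin A-EGFP splicing minigene plus DsRed2, 600 cells/well, 48 h compound exposure at 37C. Laser-scanning cytometry; analysed as GFP (500-530 nm)/RFP (575-640 nm) total intensity ratio; 0.5% DMSO vehicle.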
HTT ATP protect: qHTS Multiplex Assay to Identify Dual Action Probes in a Cell Model of Huntington: Cytoprotection (ATP); PC12 HTT-Q103 induced, cytoprotection, ATP luminescence, 40 h; Potency, µM (highest dose often 56.4 µM), for the others: cytoprotection (ATP increase), most hits filed as activators; hit rate 0.14% among 230,000; AID 1471, 2008; active means well fitted curve in the direction sought with a large enough effect; inconclusive means small, poorly fitted or top-dose-only effect, or another doubt; inactive means no such curve, though single readings can be large; an effect the other way counts as inactive or inconclusive; further: % of control where 0% means no effect; nearly all actives have a fitted effect of over 45% in size
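PC12 cells stably carrying ecdysone-inducible Htt exon 1 (Q103)–GFP were induced with 100 nM tebufenozide (final) alongside library compounds in a dose series. Cytoprotection was scored as retained ATP by ATPlite luminescence.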
Numbers without * were called inactive; ? = inconclusive; · = no result shown; [ ] = remark or other dose. Compounds with a hit are over-represented: about 9.2% of the library has one in this group of screens. Unless noted, the call rests on the fitted dose curve; in most records, active means well fitted inhibition curve with a large enough effect (not every such curve was filed as active); inconclusive means small, poorly fitted or top-dose-only effect, or another doubt; inactive means no such curve, though single readings can be large or run the other way. Potency means the concentration at half of the fitted maximal effect.

SMILES	HPGD inh	ALDH1A1 inh	JMJD2E inh	HTT aggregate	LMNA splice mod	HTT ATP protect
CCOC(=O)C1CCCN(S(=O)(=O)c2ccc(C)cc2)C1 (stereo not drawn)	-12.2%	8.91µM*	-14.9%	-24.0%	-15.9%	1.2%[10 µM]
CC(NC(=O)CCCCCCN1C(=O)c2ccccc2C1=O)c1ccc2c(c1)CCCC2 (stereo not drawn)	-13.2%	?	-5.5%	10µM*	?	-14.7%[10 µM]
Cc1ccccc1C(=O)/C=C1\NC(=O)CS1	15.8µM*	25.1µM*	-11.1%	-2.4%	?	-3.8%
Brc1ccc(CSc2nnc(-c3ccco3)o2)cc1	25.1µM*	-6.1%	-3.7%	-0.7%	7.3%	-13.7%[10 µM]
CCN(CC)CCCNC(=O)c1ccc2c(SCC(=O)O)c3c(nc2c1)CCC3	-7.7%	-0.4%	-0.2%	4.9%	10.7%	·
Oc1cc(O)cc(/C=C\c2ccc(O)c(O)c2)c1	·	·	·	·	·	-31.7%[1.9 µM]
C[C@@H](C(=O)NCCF)[C@H]1C[C@]1(C)[C@H](NC(=O)OCc1ccccc1)c1ccccc1	-5.2%	?	10.0%	·	·	-1.2%
CO[C@H]1COC(=O)C/C=C\[C@H](C)[C@@H](OC)COC(=O)[C@H](Cc2ccccc2)NC(=O)C/C=C\[C@@H]1C	·	?	·	·	·	1.1%[10 µM]
CN(C)c1ncc2nc(-c3ccccc3)c(=O)n(CCc3ccccc3)c2n1	·	?	·	·	?	-39.8%
O=C(CCn1nc(-c2ccc(Cl)cc2)c2ccccc2c1=O)NN1CCOCC1	·	·	2.8%	0.6%[9.22 µM]	·	2.6%[10 µM]
O=C(CSCc1ccccc1)N=Nc1c(O)[nH]c2ccccc12	-8.5%	?	7.9%	-9.5%	-19.6%	9.3%[10 µM]
NCCCCNS(=O)(=O)c1cccc2c(Cl)cccc12	-19.0%	-7.9%	6.1%	·	?	-7.8%[1.9 µM]
COc1ccccc1Cn1nnc2c(=O)[nH]c(C3CCN(C(=O)c4ccccc4Cl)CC3)nc21	14.1µM*	?	-1.1%	-16.1%	19.5%	-17.2%
COC(=O)c1c(C)[nH]c(C)c1C(=O)c1ccccc1Cc1ccccc1	-2.6%	-7.2%	-3.5%	·	-8.9%	-48.2%
COc1ccccc1NC(=O)/C(C#N)=C/c1cc([N+](=O)[O-])ccc1N1CCCC1	-20.0%	7.0%	1.2%	16.1%	-4.4%	3.98µM*
O=[N+]([O-])c1ccc(CN2C=NS(=O)(=O)c3ccccc32)cc1	·	12.3%	?	-3.4%	·	·
CC1(C(=O)O)COC(c2ccc([N+](=O)[O-])cc2)OC1 (stereo not drawn)	-5.7%	-1.0%	5.6%	-1.2%	-5.9%	10.4%
O=C1c2ccccc2C(=O)N1CCCCN(C(=O)c1cccc([N+](=O)[O-])c1)c1ccc(Cl)cc1	-20.5%	3.16µM*	-3.0%	-26.0%	-0.1%	-24.5%
COc1cc(/C=C2/C(=O)c3cccc([N+](=O)[O-])c3C2=O)c(Br)cc1O	1.41µM*	8.91µM*	-24.5%	-2.6%	?	·
c1ccc(CCNc2ncnc3ccccc23)cc1	·	10.2%	-16.1%	1.78µM*	?	-122.0%
C=CC[C@@H](C(=O)O)c1ccccc1	-8.9%	3.4%[13.5 µM]	·	·	·	-13.1%[10 µM]
Fc1ccc(-c2nn3c(C4COc5ccccc5O4)nnc3s2)cc1 (stereo not drawn)	28.2µM*	31.6µM*	-5.4%	-2.6%	3.3%	-28.9%
CC1(C)CC(=O)c2sc(NS(=O)(=O)c3ccc(F)cc3)nc2C1	·	?	?	12.2%[9.22 µM]	·	13.5%[10 µM]
CCN(CC)CCOC(=O)C(Cc1cccc2ccccc12)CC1CCCO1 (stereo not drawn)	-5.8%	-2.9%	22.4µM*	·	·	-49.4%
CNS(=O)(=O)c1cccc(C(=O)OCC(=O)Nc2sc3c(c2C#N)CCCCC3)c1	·	25.1µM*	-1.0%	22.0%	-14.6%	0.3%[10 µM]
O=C(NCc1cccnc1)c1ccc(-c2cc(Cl)ccc2Cl)o1	·	7.08µM*	-1.5%	8.1%[9.22 µM]	·	-10.5%[10 µM]
